Screening data (PubChem)
PfHsp90 yeast 2 = reduces growth (ATP signal) of yeast expressing P. falciparum Hsp90; S. cerevisiae expressing PfHsp90, BacTiter-Glo ATP, 48 h; yeast lacking PDR1 and PDR3 efflux regulators; inhibition, % at 9.4 µM; hit rate 0.32% among 310,000; AID 504621;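 active = every replicate shows inhibition above about 80%, whatever the replicate mean, limit read from the data; inconclusive = mean inhibition reaches the set limit but some replicate falls short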;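 also: 0% = DMSO neutral controls and 100% = 20 µM radicicol positive controls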
NALP3 yeast inh = blocks the NALP3 inflammasome reconstituted in yeast | hit rate 0.39% among 330,000 | inhibition, % at 10 µM | Yeast reconstituted NLRP3/ASC/caspase-1, beta-gal luminescence, 24 h;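 active = inhibition of 50% or more; inactive = inhibition below 50%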;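 also: plate controls were induced DMSO wells for no effect and uninduced yeast grown without galactose for full effect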
tim23-1 inh = tim23-1 yeast growth inhibition; AID 463212; hit rate 1.3% among 330,000; S. cerevisiae tim23-1 growth, BacTiter-Glo luminescence, 24 h; inhibition, % at 20 µM;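 active = growth inhibition of the mutant yeast at or above 50%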;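 also: temperature-sensitive mutant grown at 25 °C; plate controls were DMSO-treated mutant yeast for no effect and medium wells lacking yeast for full effect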
TIM10 inh = growth inhibitors of TIM10 yeast strain; S. cerevisiae TIM10 strain growth, BacTiter-Glo luminescence, 24 h; inhibition, % at 10 µM; hit rate 1.4% among 330,000;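 active = inhibition of 40% or more at the single tested concentration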;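 also: wild-type TIM10 isogenic control strain grown at permissive 25 °C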
tim10-1 inh = inhibits growth of tim10-1 mutant yeast | S. cerevisiae tim10-1 ts strain growth, BacTiter-Glo, 24 h | inhibition, % at 20 µM | hit rate 2.2% among 330,000;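 active = inhibition of at least 40%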;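 also: mutant grown at 25 °C; 0% = DMSO wells with yeast and 100% = wells holding no yeast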
tim10-1 conf = tim10-1 yeast growth inhibition, confirmed | shares compounds with tim10-1 inh | S. cerevisiae tim10-1 ts strain growth, BacTiter-Glo, 24 h | inhibition, % at 20 µM | hit rate 56% among 7,400;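 active = inhibition of yeast growth at or above a set limit in either of two repeat tests at 20 µM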;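 also: tim10-1 mutant grown at permissive 25 °C to find synthetic lethal compounds; 0% = DMSO yeast wells and 100% = medium wells without yeast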
tim10 confirm = confirmation of TIM10 yeast growth inhibitors; S. cerevisiae tim10 strain growth, BacTiter-Glo luminescence, 24 h; inhibition, % at 10 µM; hit rate 63% among 4,600; shares compounds with TIM10 inh;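 active = inhibition of yeast growth at or above a set limit in either of two replicates at 10 µM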;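 also: this counterscreen used the strain with wild-type TIM10; 0% = yeast with DMSO and 100% = medium wells lacking yeast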
tim23-1 conf = tim23-1 yeast growth inhibition, confirmed. S. cerevisiae tim23-1 growth, BacTiter-Glo luminescence, 24 h. AID 463218. shares compounds with tim23-1 inh. hit rate 83% among 4,400. inhibition, % at 20 µM;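 active = inhibition above about 39% in either of two replicate wells at 20 µM, limit read from the data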;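 also: temperature-sensitive tim23-1 mutant grown at 25 °C; 0% = DMSO wells with yeast and 100% = medium wells without yeast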
* hit, by the source's call; ? = inconclusive; . = no result given. Compounds with a hit are over-represented: about 3.7% of the library has one in this group of screens.

SMILES	PfHsp90 yeast 2	NALP3 yeast inh	tim23-1 inh	TIM10 inh	tim10-1 inh	tim10-1 conf	tim10 confirm	tim23-1 conf
O=[N+]([O-])c1cncc([N+](=O)[O-])c1Nc1ccccc1Cl	-9	-11	57*	4	51*	43*	.	69*
O=C1c2ccccc2-c2nnc(-c3ccc(F)cc3)cc21	15	28	-3	6	-17	.	.	.
Cc1ccc(N=c2ssnc2Cl)cc1	93*	18	66*	27	64*	63*	.	90*
O=C(NC(=S)Nc1ccccc1N1CCOCC1)c1ccccc1F	-69	10	57*	39	52*	44*	.	55*
COc1ccccc1CNC(=O)/C(C#N)=C/c1ccc(OC)c(OC)c1OC	13	14	53*	24	46*	45*	.	-23
Cc1cccc(S(=O)(=O)c2c(C)cc(C)nc2Cl)c1	-27	13	7	-10	-1	.	.	.
O=C(Cn1ccccc1=S)c1ccc(Cl)c(Cl)c1	.	10	21	-21	4	.	.	.
CCN1CCN(c2c(Cl)cccc2NC(=O)c2ccc([N+](=O)[O-])o2)CC1	.	36	1	-8	-22	.	.	.
COC(=O)c1cc(=O)n(-c2ccc(F)cc2)c(=Nc2ccc(F)cc2)s1	125*	-8	67*	54*	56*	57*	55*	44*
CC1CCN(S(=O)(=O)c2ccc(Cl)cc2)CC1	-2	16	55*	42*	40*	36*	16	40*
CN1Cc2c(N3CCOCC3)nc3sc(C(=O)c4ccc(Br)cc4)c(N)c3c2CC1(C)C	.	45	58*	21	58*	-16	.	53*
O=C(O)CSc1nc2sc3c(c2c(=O)n1-c1ccccc1)CCC3	-14	-20	-12	-22	0	.	.	.
O=[N+]([O-])c1ccc(/C=N/NC(=S)Nc2ccccc2F)o1	-8	3	55*	43*	56*	47*	-6	58*
CC1CC(C)(C)CC2(C1)NC(=O)N(CC(=O)NCc1ccccc1F)C2=O (stereo unspecified)	-10	4	21	11	14	.	.	.
O=C(CN1C(=O)NC2(CCCC2)C1=O)Nc1nc2c(F)cc(F)cc2s1	33	11	2	-1	3	.	.	.
O=C(NC(=S)Nc1ccc(O)cc1)c1cncc(Br)c1	-15	19	15	15	15	.	.	.
N/C(Cc1cccc2ccccc12)=N\OC(=O)c1ccccc1F	-3	12	67*	61*	55*	50*	71*	76*
CC(=NC1CC1)c1c(-c2ccccc2)[nH]n(-c2nc3ccccc3s2)c1=O	-15	17	53*	64*	53*	56*	49*	52*
CC(C)NC(=O)COc1coc(CN2CCN(c3ccccc3F)CC2)cc1=O	5	-5	-15	6	-9	.	.	.
Cc1nn(-c2ccccc2)c(C)c1C(=O)NCc1ccc(F)cc1	-16	17	17	-11	-3	.	.	.
O=C(CCN1C(=O)NC2(CCCC2)C1=O)Nc1cccc(S(=O)(=O)N2CCOCC2)c1	-8	1	-19	-4	-4	.	.	.
CCOc1cccc(NCc2cc3c(C(C)(C)C)nn(-c4ccccc4)c3[nH]c2=O)c1	-12	24	68*	42*	50*	42*	25	65*
CNC(=O)c1c(NC(=O)C2=COCCO2)sc2c1CCC(C)C2 (stereo unspecified)	-25	9	56*	31	51*	23	.	50*
N#Cc1ccc(C(=O)N(Cc2ccccc2)c2ccccc2)cc1	11	14	26	19	29	.	.	.
COc1ccc(C(CCNCc2ccc(F)cc2)c2ccc(F)cc2)cc1 (stereo unspecified)	7	35	32	20	0	.	.	.
O=C(OC(c1ccccc1)c1nccc2ccccc12)c1cc([N+](=O)[O-])cc([N+](=O)[O-])c1 (stereo unspecified)	-61	18	57*	43*	54*	45*	-7	47*
COc1ccc(OC)c(NS(=O)(=O)c2ccc3c(c2)CCC(=O)N3)c1	-37	5	20	-18	1	.	.	.
Cc1cc(C)nc(/N=c2/ssnc2Cl)c1	.	44	91*	77*	81*	83*	95*	68*
Fc1ccc(-n2cc(-c3ccccc3)c3c(=S)nc[nH]c32)cc1	-33	-16	65*	24	63*	13	.	33
